The list is not random: actives were taken first. Their share in the collection is about 3.8%.
697 NFkB inh – lowers PMA/ionomycin-induced NF-kB signal in 697 B cells. inhibition, % at 4 µM. 330,000 tested, 0.33% active. 697 B-cell NF-kB luciferase reporter, 16 h. AID 435022; in the data active means inhibition above about 35%
Jurkat NFkB inh – lowers PMA/ionomycin-induced NF-kB signal in Jurkat cells. PMA/ionomycin-induced NF-kB luciferase reporter, luminescence. inhibition, % at 4 µM. 330,000 tested, 0.53% active. AID 435003; in the data active means inhibition above about 50%
Mdm2-MdmX inh – inhibitors of human Mdm2/MdmX interaction; O15151+Q00987; SaOS-2 split-luciferase Mdm2/MdmX complementation, luminescence; inhibition, % at 8 µM; 330,000 tested, 3% active; AID 485346;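 active means inhibition of at least 50% at 8 µM in the primary screen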
Target sequence (O15151 whole entry, looked up): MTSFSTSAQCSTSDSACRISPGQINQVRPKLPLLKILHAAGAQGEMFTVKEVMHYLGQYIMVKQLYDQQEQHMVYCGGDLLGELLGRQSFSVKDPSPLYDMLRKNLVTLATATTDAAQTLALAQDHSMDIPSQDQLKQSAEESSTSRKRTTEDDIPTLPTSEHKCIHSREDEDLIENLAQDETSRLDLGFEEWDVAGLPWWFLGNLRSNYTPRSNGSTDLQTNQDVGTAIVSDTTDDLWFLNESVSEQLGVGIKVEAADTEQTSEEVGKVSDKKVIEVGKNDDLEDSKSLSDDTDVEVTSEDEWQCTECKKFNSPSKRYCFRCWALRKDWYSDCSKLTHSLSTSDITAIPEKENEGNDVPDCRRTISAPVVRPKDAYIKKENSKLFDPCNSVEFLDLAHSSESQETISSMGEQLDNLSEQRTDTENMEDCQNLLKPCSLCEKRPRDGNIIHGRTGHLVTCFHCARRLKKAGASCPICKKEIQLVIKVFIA
Target sequence (Q00987 whole entry, looked up): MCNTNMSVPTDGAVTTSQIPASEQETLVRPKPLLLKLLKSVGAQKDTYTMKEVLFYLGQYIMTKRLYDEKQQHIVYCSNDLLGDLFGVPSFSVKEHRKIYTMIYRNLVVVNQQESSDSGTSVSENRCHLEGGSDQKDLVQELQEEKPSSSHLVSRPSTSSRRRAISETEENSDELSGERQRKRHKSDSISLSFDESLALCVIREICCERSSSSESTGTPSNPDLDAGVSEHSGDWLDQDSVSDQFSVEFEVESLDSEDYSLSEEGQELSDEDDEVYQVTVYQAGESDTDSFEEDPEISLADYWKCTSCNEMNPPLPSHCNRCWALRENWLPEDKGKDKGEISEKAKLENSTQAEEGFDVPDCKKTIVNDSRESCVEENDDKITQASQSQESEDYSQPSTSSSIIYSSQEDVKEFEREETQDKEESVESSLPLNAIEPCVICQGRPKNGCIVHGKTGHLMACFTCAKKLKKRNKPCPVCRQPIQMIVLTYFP
Gli-Sufu antag – antagonists of Gli-Sufu signaling; Sufu-KO-LIGHT fibroblasts, Gli luciferase reporter luminescence; inhibition, % at 5 µM; 340,000 tested, 0.74% active;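 active means inhibition above about 55%, limit read from the data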
Shn3 3UTR inh – inhibitors of Schnurri-3 3'UTR reporter in osteoblasts | Clone20 osteoblast Shn3 3'UTR firefly luciferase, 24 h | inhibition, % at 12.5 µM | 360,000 tested, 0.52% active | AID 588674;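 active means mean inhibition of at least 75% with every replicate also reaching 75%; inconclusive means mean inhibition at least 75% but some replicate below; inactive means mean inhibition below 75%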
Mdm2-MdmX conf – human Mdm2/MdmX binding inhibition, confirmed; shares compounds with Mdm2-MdmX inh; luminescent assay; inhibition, % at 8 µM; 10,000 tested, 55% active; in the data active means inhibition above about 40%
FLuc counter – full-length luciferase inhibition in Mdm2/MdmX counter-screen | AID 504607 | shares compounds with Mdm2-MdmX inh | 6,200 tested, 77% active | SaOS-2 full-length luciferase counterscreen, luminescence | inhibition, % at 8 µM;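 active means mean inhibition at 8 µM reaching about 37%, which flags the compound as non-specific, limit read from the data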;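 further: p53-null SaOS-2 cells with luciferase driven by a doxycycline-inducible promoter; compound on cells about two nights before reading with doxycycline added after day one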
Each line names hits and unclear results; the compound was inactive in the other large screens (follow-up assays come after a bar, where shown).

OC(c1cccc(Cl)c1)(c1cccc(Cl)c1)C1CN2CCC1CC2 (stereo not given)	Mdm2-MdmX inh 74 | Mdm2-MdmX conf 59 | FLuc counter 56
CCCOC(=O)c1ccc(-[n+]2c(-c3ccccc3)cc(-c3ccccc3)cc2-c2ccccc2)cc1	Mdm2-MdmX inh 89 | Mdm2-MdmX conf 87 | FLuc counter inactive
COC1C(O)C(C)OC(OC2CCC3(C)C(CCC4C3C(O)CC3(C)C(C5=CC(=O)OC5)CCC43O)C2)C1O (stereo not given)	none (no result: 697 NFkB inh, Jurkat NFkB inh, Mdm2-MdmX inh)
O=C1C2C3CCC(O3)C2C(=O)N1CCO (stereo not given)	none
O=C(O)c1ccc(-[n+]2c(-c3ccccc3)cc(-c3ccccc3)cc2-c2ccccc2)cc1	none
O=C(COc1ccc(Cl)cc1)N(c1ccc(Cl)cc1)C1CN2CCC1CC2 (stereo not given)	Mdm2-MdmX inh 51 | Mdm2-MdmX conf inactive | FLuc counter 75
C=C1C(=O)OC2C1CCC(C)C1(O)C=CC(=O)C21C (stereo not given)	none (no result: 697 NFkB inh, Jurkat NFkB inh, Mdm2-MdmX inh)
Cc1cc(OCC(=O)NC(Cc2ccc(Cl)cc2)C(=O)O)c2c3c(c(=O)oc2c1)CCC3 (stereo not given)	none
CCn1nc(-c2ccccc2)nc2c(=O)n(C)c(=O)nc1-2	Mdm2-MdmX inh 74 | Mdm2-MdmX conf 73 | FLuc counter inactive
CC(=O)O[C@@H]1/C=C/[C@](C)(O)C[C@@H](C)C/C=C/[C@H]2[C@H](O)C(C)=C(C)[C@H]3[C@H](Cc4ccccc4)NC(=O)[C@@]123	Mdm2-MdmX inh 72 (no result: Shn3 3UTR inh) | Mdm2-MdmX conf 74 | FLuc counter 49
CCCCn1c(=O)c(C(=O)Nc2ccccc2S(N)(=O)=O)c(O)c2ccccc21	Mdm2-MdmX inh 52 | Mdm2-MdmX conf 48 | FLuc counter 40
Cc1ccccc1[N+](=O)[O-]	none
O=c1c2ccccc2[se]n1-c1ccccc1	Mdm2-MdmX inh 59 | Mdm2-MdmX conf inactive
Cc1ccc(-c2nc(N(C)C3CCN(C)CC3)c3ccccc3n2)cc1	none
CCCCn1c(=O)c(C(=O)NCc2ccncc2)c(O)c2ccccc21	Mdm2-MdmX inh 51 | Mdm2-MdmX conf inactive
O=C(/C=C/c1ccc(Br)cc1)NC(=S)N1C[C@H]2C[C@H](C1)c1cccc(=O)n1C2	none
Cc1cc([N+](=O)[O-])c2ccccc2[n+]1[O-]	Mdm2-MdmX inh 99, Shn3 3UTR inh inconclusive | Mdm2-MdmX conf 100 | FLuc counter 51
C=CCn1c(O)c(C(CC)=NCc2ccc3c(c2)OCO3)c(=O)[nH]c1=O	Mdm2-MdmX inh 55 | Mdm2-MdmX conf inactive
CCOc1cc2c(cc1OCC)-n1cccc1C(c1c(O)cccc1OC)NC2 (stereo not given)	none
CCCCCCCCn1sccc1=O	Mdm2-MdmX inh 80, Shn3 3UTR inh inconclusive | Mdm2-MdmX conf inactive
CCCCCCCSc1cc(OC)c(CCN(C)C)cc1OC	Mdm2-MdmX inh 74 | Mdm2-MdmX conf inactive
CCCCCn1c(=O)c(C(=O)Nc2cc(C)ccn2)c(O)c2ccccc21	none
COC(=O)C1=C(c2ccc(OC)c(OC)c2)C[C@@H]2CC[C@H]1N2C(=O)NCc1cccc2ccccc12	none
CC(C)[C@]12CC(=O)[C@H](C)[C@H]1C2	none
CC1CN2C(=O)C1(c1ccccc1)C(=O)NC2=S (stereo not given)	none (no result: 697 NFkB inh, Jurkat NFkB inh, Mdm2-MdmX inh, Gli-Sufu antag)
COC(=O)c1cn(C(=O)c2cccc3ccccc23)c2ccccc12	Mdm2-MdmX inh 64 | Mdm2-MdmX conf 56 | FLuc counter 53
O=c1[nH]c2ccccc2n1C1CCN(CCCC(c2ccc(F)cc2)c2ccc(F)cc2)CC1	Mdm2-MdmX inh 66 | Mdm2-MdmX conf inactive
COC(=O)C1=C(c2cccc(C#N)c2)C[C@@H]2CC[C@H]1N2C(=O)NCCOc1ccc(OC)cc1	none
O=C1CC(N2CCC(n3c(=O)[nH]c4ccccc43)CC2)C(=O)N1c1ccc(F)cc1 (stereo not given)	none
CN=C1CN(O)C(c2ccccc2)c2cc(Cl)ccc2N1 (stereo not given)	none (no result: 697 NFkB inh, Jurkat NFkB inh, Mdm2-MdmX inh)
O=C1NC(=O)C(=Cc2ccc(-c3ccc(Cl)cc3)o2)C(=O)N1	Mdm2-MdmX inh 53 | Mdm2-MdmX conf inactive
O=C1NC(=O)C(=Cc2ccc(-c3ccc(S(=O)(=O)N4CCOCC4)cc3)o2)C(=O)N1	none
CC(C)(C)c1ccc(O)c(N=Cc2c(O)ccc3ccccc23)c1	Mdm2-MdmX inh 50 | Mdm2-MdmX conf inactive
CC(=O)Cc1c[nH]c2ccccc12	none (no result: Gli-Sufu antag, Shn3 3UTR inh)
CCCCCCCn1c(=O)c(C(=O)Nc2cnccn2)c(O)c2ccccc21	Mdm2-MdmX inh 65 (no result: Shn3 3UTR inh) | Mdm2-MdmX conf 43 | FLuc counter 44
CCN(CC(=O)Nc1ccc(NC(C)=O)cc1)C(=O)CSC(c1ccccc1)c1ccccc1	none
COC(=O)C1=C(c2ccc(F)cc2OCc2ccccc2)C[C@@H]2CC[C@H]1N2C(=O)N1CCC(O)(c2ccc(Cl)cc2)CC1	Mdm2-MdmX inh 69 | Mdm2-MdmX conf inactive
COC(=O)C1=C(c2ccc(F)cc2OCc2ccccc2)C[C@@H]2CC[C@H]1N2C(=O)N1CCCCC1	none
N#CCCn1cc(C(=O)Nc2ccccc2Cl)c(-c2ccc(F)cc2)n1	none
C=C1C2C[C@@]3([C@@H]1O)[C@@H](C[C@@H]2O)[C@@]12C4[C@@H]3C[C@@H]1[C@@](C)(CC[C@@H]2O)CN4CC	none
CCCCCn1c(=O)c(C(=O)Nc2cnccn2)c(O)c2ccccc21	Mdm2-MdmX inh 52, Gli-Sufu antag 63 | Mdm2-MdmX conf 48 | FLuc counter 51
C#CCOc1cc(C2C3=C(COC3=O)Nc3cc4c(cc32)OCO4)ccc1OC (stereo not given)	Mdm2-MdmX inh 59 | Mdm2-MdmX conf 58 | FLuc counter 80
Clc1ccc(C(c2ccc(Cl)cc2)n2cc[n+](CC(OCc3ccc(Cl)cc3Cl)c3ccc(Cl)cc3Cl)c2)cc1 (stereo not given)	Mdm2-MdmX inh 100, Shn3 3UTR inh 87 | Mdm2-MdmX conf 70 | FLuc counter inactive
COc1cc2c(cc1OC)CN(c1ccc([N+](=O)[O-])c(C(F)(F)F)c1)CC2	Mdm2-MdmX inh 59 | Mdm2-MdmX conf inactive
CCOc1cc2c(cc1OCC)-n1cccc1C(c1ccc(F)c(OC)c1)NC2 (stereo not given)	none
COc1ccn(C)c(=O)c1C#N	none
C#C[C@]1(O)CC[C@H]2[C@@H]3CCC4=Cc5nc6nc7ccccc7n6cc5C[C@]4(C)[C@H]3CC[C@@]21C	Mdm2-MdmX inh 55 | Mdm2-MdmX conf inactive
Cc1ccc(S(=O)(=O)c2nc(-c3ccccc3Cl)oc2N(C)C2CCN(C)CC2)cc1	Mdm2-MdmX inh 72 | Mdm2-MdmX conf inactive
CCN(CC)c1ccc(CNCCc2ccccc2F)cc1	Mdm2-MdmX inh 54 | Mdm2-MdmX conf 48 | FLuc counter 61
COC(=O)c1cn(Cc2ccc(F)cc2)c2ccccc12	none (no result: 697 NFkB inh, Jurkat NFkB inh, Mdm2-MdmX inh, Gli-Sufu antag)

Screening data (PubChem)
